Shown are actives, neighbours in structure and some others; about 14% of the full set was active somewhere.
HADH2 inhib = qHTS Assay for Inhibitors of HADH2 (Hydroxyacyl-Coenzyme A Dehydrogenase, Type II) | recombinant HADH2, NADH fluorescence, beta-hydroxybutyryl-CoA | Potency, µM (titrated, usually from 57.1 µM), without a hit: at the top dose activity change, negative = inhibition, most hits filed as inhibitors | 73,000 compounds, 3.4% hits | 3-hydroxyacyl-CoA dehydrogenase type-2 (Homo sapiens), Q99714; note: potency is the fitted concentration of half-maximal effect; % is set by controls: 0 for no effect and ±100 for the full control effect; nearly all actives have a fitted effect of over 60% in size
Target sequence (Q99714 whole entry, looked up, one chain of several): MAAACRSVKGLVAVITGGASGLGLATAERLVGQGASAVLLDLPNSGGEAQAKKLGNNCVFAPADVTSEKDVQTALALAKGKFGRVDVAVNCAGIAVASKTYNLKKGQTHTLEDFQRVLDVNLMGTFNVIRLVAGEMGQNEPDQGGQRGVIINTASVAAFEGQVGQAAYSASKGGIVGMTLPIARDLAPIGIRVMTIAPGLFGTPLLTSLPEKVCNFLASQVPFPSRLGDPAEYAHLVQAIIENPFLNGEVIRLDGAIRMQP
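His-tagged recombinant enzyme from E. coli, 20 nM, preincubated 15 min RT with compound; reaction started with 1 mM NAD+ and 90 uM beta-hydroxybutyryl-CoA in 100 mM Tris-HCl pH 9.0. NADH fluorescence (ex 360/em 450) read over 4 min; last-minus-first difference.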
4MU fluor = qHTS Assay for Spectroscopic Profiling in 4-MU Spectral Region. max dye-equivalent concentration, M. 59,000 compounds, 11% hits. compound autofluorescence, 340/450 nm, 4-MU equivalents; hits give high values; in the data active = max dye-equivalent concentration above about 10 nM; inconclusive = mostly about 1.1 nM to 9.6 nM
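Intrinsic fluorescence at 340/450 nm (ex/em) was read after 15 min at room temperature in pH 8.0, 100 mM Tris. Each compound concentration expressed as 4-MU-equivalent concentration from a six-point 4-MU standard series on each plate.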
AID923 = qHTS Assay for Allosteric/Competitive Inhibitors of Caspase-1: Spectroscopic Profiling in AFC Spectral Region | compound fluorescence, AFC spectral region (405/520 nm) | 75,000 compounds, 1.1% hits | Potency, µM (doses to about 57.5 µM), inactives show at the highest dose fluorescence increase, hits mostly activators; note: potency is the fitted concentration of half-maximal effect; 0% is about no effect
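Compound autofluorescence profiled at 405 nm ex/520 nm em during kinetic caspase 1 run (50 nM enzyme, 5 uM Ac-WEHD-AFC, HEPES pH 7.5, 10 mM DTT). Titration up to 57 uM; baseline from regression intercept, normalized to AFC standard curve.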
A350 fluor = qHTS Assay for Spectroscopic Profiling in A350 Spectral Region; Compound autofluorescence, 340/450 nm, Alexa 350 dye-equivalents; hits give high values; max dye-equivalent concentration, M; 59,000 compounds, 11% hits; AID 590, 2007; in the data active = max dye-equivalent concentration above about 10 nM; inconclusive = mostly about 1.1 nM to 9.6 nM
CRE-bla Fsk = Cell signaling CRE-BLA (Fsk stim). CHO CRE-bla reporter (cAMP response element driving beta-lactamase), forskolin EC10, beta-lactamase ratio. Potency, µM (doses to about 38.2 µM), inactives show at the highest dose activity change, negative = inhibition, usual class: activators. 71,000 compounds, 2.5% hits. AID 662, 2007; active = well fitted activation curve with a large enough effect in the signal ratio, with a control signal flat, not every such curve was filed as active; inconclusive = small, poorly fitted or top-dose-only effect, or effect the other way, or a change in a side signal; the % refers to the signal ratio; note: potency is the fitted concentration of half-maximal effect; % of control where 0% means no effect
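CHO CRE-bla cells, overnight plating in Opti-MEM with 0.5% dialyzed FBS; cpd titration + EC10 NKH 477, 3 h 37 °C; CCF4 2 h RT; ex 405/em 460 vs 530 ratio → %Activity, AC50.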
HSD17B inh = qHTS Assay for Inhibitors of HSD17B4, hydroxysteroid (17-beta) dehydrogenase 4 | 3-hydroxyacyl-CoA dehydrogenase type-2 (Homo sapiens), Q99714 | recombinant HSD17B10, NADH fluorescence kinetic | Potency, µM (highest dose often 57.1 µM), for inactives: at the top dose activity change, negative = inhibition, actives largely listed as inhibitors | 75,000 compounds, 7.6% hits | AID 893, 2007;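 note: the protocol describes HADH2 (HSD17B10) and not the HSD17B4 of the title; potency is the fitted concentration of half-maximal effect; % is set by controls: 0 for no effect and ±100 for the full control effect; nearly all actives have a fitted effect of over 70% in size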
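His-tagged E. coli-expressed HADH2 at 20 nM in 100 mM Tris-HCl pH 9.0 with 0.01 % Tween-20, preincubated 15 min with compound at room temperature. Reaction with 1 mM NAD+ and 90 uM beta-hydroxybutyryl coenzyme A; NADH fluorescence (360/450 nm) read kinetically over 4 min, last minus first point.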
Starred values were filed as active, the others as inactive; [ ] = remark or other dose. Unless noted, calls come from the whole dose curve; as a rule, active = well fitted curve in the direction sought with a large enough effect; inconclusive = small, poorly fitted or top-dose-only effect, or another doubt; inactive = no such curve, though single readings can be large; an effect the other way counts as inactive or inconclusive.

`CCN1CCc2c(C#N)c(N3CCOCC3)nc(NCCO)c2C1` gave 4MU fluor 9.8e-08M* and A350 fluor 1.1e-07M*.
Screening COc1cc(-c2ccc(N=C=O)c(OC)c2)ccc1N=C=O returned HADH2 inhib -28%, AID923 2%, CRE-bla Fsk -1% and HSD17B inh -8%.
For Cn1c(=O)[nH]c(=O)c2c1nc(N1CCCC1)n2CCCSc1nc2ccccc2o1 the results were HADH2 inhib 11%, 4MU fluor inactive, AID923 -1%, A350 fluor inactive, CRE-bla Fsk inconclusive and HSD17B inh 8%.
Screening CC1CCc2c(sc(NC(=O)c3noc4c3CCCC4)c2C(N)=O)C1 (centres undefined) returned HADH2 inhib 0%, 4MU fluor 6.2e-08M*, AID923 0%, A350 fluor 1.2e-07M*, CRE-bla Fsk inconclusive and HSD17B inh -3%.
`COc1ccc(-c2cc3nc4c(c(=O)n3[nH]2)CCC4)cc1` gave HADH2 inhib inconclusive, 4MU fluor inactive, AID923 0%, A350 fluor inactive, CRE-bla Fsk inconclusive and HSD17B inh 13µM*.
For O=C(c1c[nH]c(=O)n(-c2ccccc2)c1=O)N1CCc2ccccc21 the results were HADH2 inhib -12%, 4MU fluor 1.2e-08M*, AID923 2%, A350 fluor 1.2e-08M*, CRE-bla Fsk -23% and HSD17B inh -4%.
`COc1ccc2nc(C)c3cc(C)oc3c2c1` gave HADH2 inhib 5%, 4MU fluor inactive, AID923 1%, A350 fluor inactive, CRE-bla Fsk inconclusive and HSD17B inh -12%.
`CCC(NC(=O)NCCCn1ccnc1)(C(F)(F)F)C(F)(F)F` gave HADH2 inhib 16%, 4MU fluor inconclusive, AID923 -3%, A350 fluor inconclusive, CRE-bla Fsk 16% and HSD17B inh -3%.
`c1coc(CNc2nc3nonc3nc2NCc2ccco2)c1` gave HADH2 inhib -19%, 4MU fluor inactive, AID923 10%, A350 fluor inactive, CRE-bla Fsk -11% and HSD17B inh -20%.
Cc1ccc2nsnc2c1N(S(C)(=O)=O)S(C)(=O)=O was read as HADH2 inhib -4%, 4MU fluor inactive, AID923 -1%, A350 fluor inactive, CRE-bla Fsk -6% and HSD17B inh 25µM*.
Screening C=CCn1c(=O)c(C(=O)NCCc2ccccc2)c(O)c2ccccc21 returned HADH2 inhib -1%, AID923 2%, CRE-bla Fsk inconclusive and HSD17B inh -13%.
Screening CCOc1ccc2nc(NCCNC(=O)C(C)C)c(C)cc2c1 returned HADH2 inhib 37%, 4MU fluor 4.9e-07M*, AID923 -2%, A350 fluor 3.5e-07M*, CRE-bla Fsk 10% and HSD17B inh 25µM*.
For CCOc1ccc(-c2noc(-c3ccncc3)n2)cc1OCC the results were HADH2 inhib 21%, 4MU fluor inactive, AID923 -1%, A350 fluor inconclusive, CRE-bla Fsk 20µM* and HSD17B inh inconclusive.
For Cc1ccc2c(N)c(C)ccc2c1 the results were HADH2 inhib inconclusive, 4MU fluor 4e-08M*, AID923 2%, A350 fluor 3.7e-08M*, CRE-bla Fsk -1% and HSD17B inh 25µM*.
CC(=O)Nc1ccc(N/C=C/C(=O)C(C)(C)C)cc1 was read as HADH2 inhib inconclusive, 4MU fluor 2e-08M*, AID923 0%, A350 fluor 2.2e-08M*, CRE-bla Fsk 0% and HSD17B inh -7%.
